Test results reported in article PMC7819943, “Rice protein-binding microarrays: a tool to detect cis-acting elements near promoter regions in rice”.
Whole data set: some 68,000 sequences, median “fluorescence intensity (a.u.)” near 9,100, cut for the highest 2% near 16,000. The sample holds the highest values, similar sequences and a random draw of the others, so the mix is not that of the screen.

molecular target: OsWRKY34 (Oryza sativa, UniProt Q0JBA9 1-250); test: protein-binding microarray (RPBM); PBS, 2% BSA, 51.3 ng/ul salmon testes DNA, 50 uM zinc acetate, 200 nM TF, 25 C, 1 h; high values mean tight binding; conditions: protein: recombinant; tags: N-terminal polyhistidine and DsRed monomer fusion (pET32a); label: CyDye5-dUTP incorporated in the synthesized complementary strand; 3' TTTTT single-stranded linker to array surface; dsDNA, one strand shown
Sequence (Q0JBA9 entry or part of it): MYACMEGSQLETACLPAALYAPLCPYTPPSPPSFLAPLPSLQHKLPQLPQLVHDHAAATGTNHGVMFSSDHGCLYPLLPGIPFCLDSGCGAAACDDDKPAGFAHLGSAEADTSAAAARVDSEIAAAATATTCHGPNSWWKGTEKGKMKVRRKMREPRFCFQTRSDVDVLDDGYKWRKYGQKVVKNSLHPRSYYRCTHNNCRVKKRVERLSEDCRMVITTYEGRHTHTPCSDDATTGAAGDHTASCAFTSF
Summary of the method: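 Binding signal here means per-feature fluorescence intensity in arbitrary units. The values were read on an Axon 4000B scanner after a custom Agilent array, double-stranded by primer extension with Cy5-dUTP, was incubated with 200 nM protein at 25 °C for 1 h in PBS with 2% BSA, salmon testes DNA and 50 µM zinc acetate, then washed. The proteins were transcription factors with an N-terminal polyhistidine tag and DsRed, expressed in E. coli BL21-CodonPlus and purified on Ni–NTA.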

| Sequence | binding signal |
| --- | --- |
| GAATTCATACTTTTTCCTATATTTATCTTTGGCCTTAATCCGGAGTCACCTAGTGCAG | 8560 fluorescence intensity (a.u.) |
| AGGGGTGCTAATTGAGCCTATTTCGGGTGGGGCTCACTGACGGAGTCACCTAGTGCAG | 15300 fluorescence intensity (a.u.) |
| CGGGGATGGAGGTGGTGGTGAGGCTGGCGACGGCGGGCCGCGGAGTCACCTAGTGCAG | 12100 fluorescence intensity (a.u.) |
| CTGTATTTGACTGTTACTGCTTTTGGATTTTGTTTCATTTCGGAGTCACCTAGTGCAG | 10800 fluorescence intensity (a.u.) |
| GATTTTTAGTGAATATAATGAAATTTCATAGGGGAGGGGCCGGAGTCACCTAGTGCAG | 8930 fluorescence intensity (a.u.) |
| TGTCGGTGTCGGTGGGCGGGGATTCGCGGTAGTGGTGGAACGGAGTCACCTAGTGCAG | 19700 fluorescence intensity (a.u.) |
| CATCGCCCACGCCAATGTCGTCGCCGACGTCTCGCTGCCGCGGAGTCACCTAGTGCAG | 8820 fluorescence intensity (a.u.) |
| CATCTTTGTGGTTGTGTGGGTGTGTGTGTATATATATACCCGGAGTCACCTAGTGCAG | 8180 fluorescence intensity (a.u.) |
| CACTCTGCAGCTCTGCTCGTTTTGCACACGGGTGACTCGTCGGAGTCACCTAGTGCAG | 9700 fluorescence intensity (a.u.) |
| GCAGTACACTGATACGATACAATCGTTGACTGTTTCAGGACGGAGTCACCTAGTGCAG | 9230 fluorescence intensity (a.u.) |
| AAATTTGAAGTAGTTTGACTTTGACCAAAGTCAAAACATCCGGAGTCACCTAGTGCAG | 17600 fluorescence intensity (a.u.) |
| GCGGTGGTGGACAGTCCCAGACTGACTTGTGGTGGGGACTCGGAGTCACCTAGTGCAG | 9560 fluorescence intensity (a.u.) |
| TACATACTCCTACTCCGTAGTTTGCTGCTTTGTTGGATTCCGGAGTCACCTAGTGCAG | 12900 fluorescence intensity (a.u.) |
| TGTTTGGTTGGGATACATGGGAATTTTGGTAGGATGGGGACGGAGTCACCTAGTGCAG | 12700 fluorescence intensity (a.u.) |
| CTACTTTCACTCCCACCCACCCGACACAGCCGGAGCGCGCCGGAGTCACCTAGTGCAG | 8630 fluorescence intensity (a.u.) |
| GGAGGGTTAGATCACCAGGGGCGGGTTGATGCAAAAAATTCGGAGTCACCTAGTGCAG | 17000 fluorescence intensity (a.u.) |
| TTTTAGCACATGTTGACCGTTCGTCTTATTCAAAAAATTTCGGAGTCACCTAGTGCAG | 9160 fluorescence intensity (a.u.) |
| CGACTCCGACCTCTGCTCTCTTCCTTTTACACCCCATATCCGGAGTCACCTAGTGCAG | 11100 fluorescence intensity (a.u.) |
| ACCTTCACTATTTTTTTTGATTTTTTTCTTTTTTTTTTAACGGAGTCACCTAGTGCAG | 12200 fluorescence intensity (a.u.) |
| AACGATTTGCATGTCATACAGATACATCACATTTCTTTCTCGGAGTCACCTAGTGCAG | 8520 fluorescence intensity (a.u.) |
| AACAAAAGCACCCCTGTCCGATCCTATATTTGTTGCAGTTCGGAGTCACCTAGTGCAG | 9240 fluorescence intensity (a.u.) |

| Sequence | binding signal |
| --- | --- |
| CGGGCGGGGCGGGGCGGGTTCGCTCGTCGGATGTGTGGATCGGAGTCACCTAGTGCAG | 23900 fluorescence intensity (a.u.) |
| CTTTCCTTTCTTTGTTTTTTATCTTTGTTTTCTTTCTTCCCGGAGTCACCTAGTGCAG | 11800 fluorescence intensity (a.u.) |
| GGCTGGGGTGGGCTCTACTTGACAGACTGATACTCCTACTCGGAGTCACCTAGTGCAG | 19600 fluorescence intensity (a.u.) |
| GAAAAAAATGTAAAAACTGTTGACTTTTAGTCAACGCCATCGGAGTCACCTAGTGCAG | 16400 fluorescence intensity (a.u.) |
| GGATGGGTTATATCTAGTATTGTGGTTGGGACTGCCTATACGGAGTCACCTAGTGCAG | 11100 fluorescence intensity (a.u.) |
| GTGGTTGGTTGGTGCGGTTGCGGCGGGTGATCGAACGATGCGGAGTCACCTAGTGCAG | 12100 fluorescence intensity (a.u.) |
| CTCTCCTCTCATCTCATCTCATCTCCAAGGCTGGTCTTTACGGAGTCACCTAGTGCAG | 8320 fluorescence intensity (a.u.) |
| GTGTGTGCCTCCTTTTCTCTTCTTCAGTTTTCAACTCAAACGGAGTCACCTAGTGCAG | 9440 fluorescence intensity (a.u.) |
| TCATCATGTGACCGACCACCGCATCCTCAGTTGACCCAGTCGGAGTCACCTAGTGCAG | 8640 fluorescence intensity (a.u.) |
| CGGCTAAACTCCCACGTGAACCAGACGCTGCACCAAAAACCGGAGTCACCTAGTGCAG | 8430 fluorescence intensity (a.u.) |
| CTATCGATATAATCTCTAAGTGAGTTTTTTGTATTTTTTTCGGAGTCACCTAGTGCAG | 8020 fluorescence intensity (a.u.) |
| GGTTCCAATTCGTCGCCTGATACTCCGATTCGAGTTCTTGCGGAGTCACCTAGTGCAG | 12700 fluorescence intensity (a.u.) |
| CAGCCCGCCGCCCCGCCCCGCCCCGCCGCAGGTCATTGACCGGAGTCACCTAGTGCAG | 16400 fluorescence intensity (a.u.) |
| TTGCAAATGCAACCCTATTATGCCATCCTTTGTTATCCTGCGGAGTCACCTAGTGCAG | 9550 fluorescence intensity (a.u.) |
| TAAATATTTGACACCGTTGACTTTTTACACATATTTGACCCGGAGTCACCTAGTGCAG | 35100 fluorescence intensity (a.u.) |
| TATAATTTTGTGCTAATATGCATTTTCCTTGTTTTGTTTACGGAGTCACCTAGTGCAG | 11300 fluorescence intensity (a.u.) |
| GGCGGTGGGTGGGTGGAGCCGTGGAGGGATGGAGGGAGGGCGGAGTCACCTAGTGCAG | 37900 fluorescence intensity (a.u.) |
| AACACCACGCCGCGCGCTCCACGGCAACGCAACGCAGGAACGGAGTCACCTAGTGCAG | 8720 fluorescence intensity (a.u.) |
| CTTTTTTGGGTGATTTTTTTTCACTTGGGGTGGGTGATAACGGAGTCACCTAGTGCAG | 21800 fluorescence intensity (a.u.) |
| GCTGTGGGTAGGCCGGCGCCGCCGGCCGACGGGTGGGGAGCGGAGTCACCTAGTGCAG | 8420 fluorescence intensity (a.u.) |
| TCTCCCTCAGTTACTGCCTTGCTCCCCAACCCCAGGAGCACGGAGTCACCTAGTGCAG | 9230 fluorescence intensity (a.u.) |
